Screens from PubChem.
Glyco luc inh: N-linked glycosylation inhibition; actives 0.23% (n = 360,000); reporter increase, % at 12.5 µM; D54 ERlucT glycosylation luciferase reporter, 24 h; percent of 100 nM tunicamycin response;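 active = mean luciferase reporter signal, scaled so untreated is 0 and the glycosylation-blocking control 100, at or above a set limit in every replicate; inconclusive = mean reaches the limit but not every replicate does; inactive = mean below the limit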;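 note: luciferase carries N-glycosylation sites so blocking glycosylation raises the light; 0% = median of neutral control wells and 100% = median of 100 nM tunicamycin wells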
NSD2 inh: blocks human histone methyltransferase NSD2; NSD2 peptide methylation, AlphaScreen, 120 min; O96028; actives 0.54% (n = 310,000); AID 743445; inhibition, % at 12.5 µM; in the data active = inhibition above about 50%
Target sequence (O96028 whole entry, looked up): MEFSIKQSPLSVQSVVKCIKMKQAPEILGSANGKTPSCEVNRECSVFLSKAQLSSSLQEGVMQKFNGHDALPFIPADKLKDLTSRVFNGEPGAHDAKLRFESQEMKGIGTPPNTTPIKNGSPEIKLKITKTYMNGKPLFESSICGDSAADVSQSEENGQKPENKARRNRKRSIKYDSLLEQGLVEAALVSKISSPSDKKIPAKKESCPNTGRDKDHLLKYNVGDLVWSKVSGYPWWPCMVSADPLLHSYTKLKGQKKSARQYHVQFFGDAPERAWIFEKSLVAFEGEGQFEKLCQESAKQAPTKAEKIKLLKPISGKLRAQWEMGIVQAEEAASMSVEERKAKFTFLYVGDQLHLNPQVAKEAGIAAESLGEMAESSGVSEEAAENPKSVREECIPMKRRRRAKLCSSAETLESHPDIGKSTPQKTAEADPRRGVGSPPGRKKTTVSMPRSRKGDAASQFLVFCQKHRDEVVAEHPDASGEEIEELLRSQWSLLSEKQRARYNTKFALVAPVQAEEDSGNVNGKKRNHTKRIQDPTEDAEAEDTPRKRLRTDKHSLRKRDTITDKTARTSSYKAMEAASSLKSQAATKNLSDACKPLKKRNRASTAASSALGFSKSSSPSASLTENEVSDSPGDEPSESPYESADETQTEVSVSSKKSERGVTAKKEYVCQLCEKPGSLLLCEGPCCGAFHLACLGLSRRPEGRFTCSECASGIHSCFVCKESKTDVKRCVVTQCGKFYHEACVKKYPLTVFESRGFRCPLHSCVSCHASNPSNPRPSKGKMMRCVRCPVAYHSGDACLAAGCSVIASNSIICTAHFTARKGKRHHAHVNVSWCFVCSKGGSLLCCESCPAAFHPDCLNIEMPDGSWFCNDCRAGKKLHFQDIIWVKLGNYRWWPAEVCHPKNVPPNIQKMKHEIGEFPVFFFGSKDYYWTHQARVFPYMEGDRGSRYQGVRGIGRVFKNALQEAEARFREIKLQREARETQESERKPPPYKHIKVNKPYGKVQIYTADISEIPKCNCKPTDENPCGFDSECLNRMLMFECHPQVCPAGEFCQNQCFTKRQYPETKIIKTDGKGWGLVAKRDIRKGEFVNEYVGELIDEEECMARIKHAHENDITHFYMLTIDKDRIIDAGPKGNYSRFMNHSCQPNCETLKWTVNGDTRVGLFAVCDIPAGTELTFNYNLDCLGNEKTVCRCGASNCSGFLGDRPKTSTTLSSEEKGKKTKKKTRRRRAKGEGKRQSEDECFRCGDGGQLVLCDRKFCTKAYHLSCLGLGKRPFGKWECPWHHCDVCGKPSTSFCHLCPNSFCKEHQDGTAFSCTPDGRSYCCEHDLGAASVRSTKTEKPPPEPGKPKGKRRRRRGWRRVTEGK
Casp6 inh: caspase-6 (human) enzyme inhibition. purified caspase-6, Z-VEID-R110 cleavage fluorescence. AID 686996. inhibition, % at 12.5 µM. actives 0.53% (n = 350,000);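 active = mean inhibition across replicates at least about 35%, with every replicate also reaching that limit, limit read from the data; inconclusive = only one of the two criteria met; inactive = neither criterion met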;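 note: 0% = median of neutral control wells and 100% = no fluorescence left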
RAD54 branch: RAD54 (human) branch migration inhibition; Q92698; RAD54 Holliday junction branch migration, FAM/BHQ fluorescence; inhibition, % at 10.4 µM; actives 0.14% (n = 360,000); AID 602329;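 active = mean normalized replicate activity at least 40 and at least half of replicates scoring 40 or more; inconclusive = only one of the two criteria met; inactive = mean below 40 and under half of replicates reaching 40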;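 note: 0% = median of neutral control wells and 100% = median of positive control wells; inhibitors cause a drop in the FAM fluorescence signal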
RAD52 anneal inh: RAD52 (human) annealing inhibition. P43351. recombinant RAD52 DNA annealing, FRET fluorescence. inhibition, % at 18.7 µM. actives 0.46% (n = 360,000). AID 651710;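 active = every replicate showing at least 50% inhibition; inconclusive = mean inhibition at least 50% but not in every replicate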
An asterisk follows results filed as active; i = inactive; ? = inconclusive; . = not tested or not shown; ! = repeats disagree. This is a sample that favours compounds with a hit; in the whole collection about 1.2% have one here.

SMILES	Glyco luc inh	NSD2 inh	Casp6 inh	RAD54 branch	RAD52 anneal inh
COCC(=O)N1C[C@@H](C)[C@@H](OC)CN(C)C(=O)c2cc(NC(=O)c3cc(C)on3)ccc2OC[C@H]1C	.	.	3	-6	-8
Cc1cc(N2C(=O)C(O)=C(C(=O)c3cc4ccccc4o3)C2c2ccc(Br)cc2)no1 (stereo not given)	1	-4	48*	-2	-29
CN(CC(=O)Nc1ccc(OC(F)(F)F)cc1)C(=O)c1ccccc1SCC(=O)N1CCCC1	0	-5	81*	15	-8
C[C@H](CO)N1C[C@H](C)[C@@H](CN(C)Cc2ccc(Cl)c(Cl)c2)Oc2c(NC(=O)c3ccc(-c4nccs4)cc3)cccc2C1=O	.	.	1	0	8
Cn1c(NNC(=O)c2ccccc2F)cc(=O)n(C)c1=O	2	-1	29	1	-16
CN(C)C(=O)C[C@H]1CC[C@H]2[C@@H](COC[C@H](O)CN2CC2CCCCC2)O1	.	.	0	-4	5
C=C(C)C(=O)Nc1cccc(C2=NOC3(C2)C[C@H](C(N)=O)N(C(=O)c2ccccc2C(=O)c2ccccc2)C3)c1 (stereo not given in full)	-1	.	63*	0	-1
C[C@@H]1CN([C@H](C)CO)C(=O)c2c(c3ccccc3n2C)-c2ccccc2CO[C@@H]1CN(C)C(=O)CCN(C)C	.	.	0	.	40
COc1ccc(CC(N)c2csc(NC(=O)Nc3ccccc3Oc3ccccc3)n2)cc1 (stereo not given)	-3	19	1	-9	77*
COC(=O)CSc1nc2nc(-c3cccs3)cc(C(F)(F)F)c2c(=O)[nH]1	0	-2	.	-3	-6
COC(=O)c1ccccc1NC(=O)CN(c1cc(OC)ccc1OC)S(C)(=O)=O	-1	-2	.	2	.
O=C(N/N=C/C1CC=CCC1)c1ccc(Cl)cc1O (stereo not given)	2	-1	62*	-2	-20
COc1ccc(C(=O)NC2CCCCC2)cc1S(=O)(=O)N1CCOCC1	-1	.	4	-1	2
CN(C)C(=O)c1cccc(-c2cnc3c(NC=O)cc(-c4ccccc4Cl)cn23)c1	35*	0	2	-6	-10
O=C(NCCc1ccccc1)c1cccc2c(-c3ccc(F)c(F)c3)coc12	-1	0	45*	-2	-2
CCOCCOc1cc(NCc2ccccc2)c2ncn(C(C)C)c2c1	5	.	41*	-7	-10
Cc1onc(-c2c(Cl)cccc2Cl)c1C(=O)N[C@@H]1C(=O)N2[C@@H]1SC(C)(C)[C@@H]2C(=O)O	31*!	-4	0	0	-4
Cc1ccc(S(=O)(=O)N(C)C[C@H]2Oc3ccc(NC(=O)C4CCCCC4)cc3C(=O)N([C@H](C)CO)C[C@H]2C)cc1	45*	.	-2	0	24
CN(c1ccc(OCC(=O)Nc2cc(Cl)ccc2C(=O)O)cc1)S(=O)(=O)c1ccc(F)cc1	4	8	36*	3	-11
CCN(C(=O)COC(=O)CNC(=O)c1ccc(C)c(C)c1)C1CCS(=O)(=O)C1 (stereo not given)	2	3	-1	.	-9
Cc1ccc(C(=O)N/N=C\c2cccc(OC(=O)c3cccc(F)c3)c2)cn1	5	-6	3	-6	-17
O=C(CSc1ccc(C(F)(F)F)cn1)Nc1ccccc1	0	-3	4	2	-7
COc1cc(/C=C2\SC(=O)NC2=O)ccc1Oc1ccc([N+](=O)[O-])cc1[N+](=O)[O-]	0	.	39*	.	-11
C[C@H]1CN([C@@H](C)CO)C(=O)c2cc(NC(=O)Cn3cnnn3)ccc2O[C@H]1CN(C)Cc1ccccc1	.	.	2	3	-38
COc1ccccc1CN1C[C@@H](C)[C@H](OC)CN(C)C(=O)c2ccc(NC(C)=O)cc2OC[C@H]1C	.	.	1	-12	5
SMILES	Glyco luc inh	NSD2 inh	Casp6 inh	RAD54 branch	RAD52 anneal inh
O=C(O)c1ccc(NS(=O)(=O)/C=C/c2ccccc2)cc1O	0	4	44*	-15	-20
O=C(N/N=C\c1ccc(CNS(=O)(=O)c2ccc(Cl)cc2)o1)C(=O)Nc1ccc(Oc2ccccc2)cc1	52*	-1	.	.	.
COCC(=O)N1C[C@H](C)[C@@H](OC)CN(C)C(=O)c2ccc(NC(=O)c3ccc(F)cc3)cc2OC[C@@H]1C	.	.	1	.	-7
NC(=O)CC(NC(=O)Cc1ccc(Br)cc1)c1ccc(NCC2CC2)c([N+](=O)[O-])c1 (stereo not given)	45*	.	-4	-4	-29
COc1ccc2oc(C(=O)N3CCN(c4ncccn4)CC3)c(C)c2c1	0	2	36*	1	-9
O=C(Nc1cccc(Cl)c1)c1cccc(N2C(=O)C3CC=CCC3C2=O)c1 (stereo not given)	-3	21	35*	9	-10
Cc1ccccc1S(=O)(=O)N1C[C@@H](O)COC[C@H]2O[C@H](CC(=O)NCCc3ccccc3)CC[C@@H]21	.	.	-53	-23	72*
CCn1c(SCC(=O)Nc2cccc(NC(C)=O)c2)nc2c([nH]c3ccccc32)c1=O	11	-2	-2	-11	-5
COc1ccc(C)cc1Nc1n[n+](-c2ccccc2)c(-c2cc(OC)c(OC)cc2Br)s1	1	.	-3	-10	28
O=c1cc(NCCCO)c2ccccc2o1	1	3	.	-2	.
COCC(=O)Nc1ccc2c(c1)OC[C@@H](C)N(Cc1ccccc1F)C[C@H](C)[C@@H](OC)CN(C)C2=O	.	.	1	.	-9
Cc1ccccc1-c1ccc(C2[C@@H]3CN(C(=O)C4CC4)C[C@H]2N3)cc1 (stereo not given in full)	.	.	-1	.	84*!
COc1ccc(-c2ccc3c(c2)[C@@H]2[C@@H](CCN2C(=O)C2CC2)[C@@H](CO)N3C)cc1	.	.	0	10	68*
COc1cc(/C=C2/SC(=S)NC2=O)ccc1OS(=O)(=O)c1ccc(C)cc1	-1	.	.	.	.
COc1nc(C)c2cc(C)oc2n1	1	-2	51*	.	-4
C[C@@H]1CN([C@H](C)CO)C(=O)c2c(c3ccccc3n2C)-c2ccccc2CO[C@H]1CN(C)C(=O)c1ccccc1	.	.	-2	-14	9
COc1ccc(S(=O)(=O)N2CCCCN3[C@@H](CO)[C@@H](c4ccc(C5=CCCCC5)cc4)[C@@H]3C2)cc1	.	.	-1	-12	50*
O=C(C[C@H]1C=C[C@@H](NC(=O)CC2CC2)[C@@H](CO)O1)NCc1ccc(-c2ccccc2)cc1	.	.	2	.	8
Cc1ccc([N+](=O)[O-])cc1NC(=O)C(C)N1CCCCC1 (stereo not given)	1	-1	40*	.	-19
COC(=O)CCC(=O)OC1(C)C(=O)C=C2C=C(C3CC3)N(CCCCO)C=C2C1=O (stereo not given)	2	.	37*	-16	-12
NNC(=O)c1ccc(OCC2CC(c3ccc(Cl)cc3)=NO2)cc1 (stereo not given)	52*	-4	-4	0	-14
COc1ccc(NC(=O)Nc2ccc3c(c2)C(=O)N([C@H](C)CO)C[C@@H](C)[C@H](CN(C)S(=O)(=O)c2cn(C)cn2)OCCCC[C@H](C)O3)cc1	.	.	.	6	.
CN(C)CCCNC(=O)/C(=C/c1ccc(-c2ccc([N+](=O)[O-])cc2)o1)NC(=O)c1ccccc1	-9	-3	-12	34	32
